Laboratory results: PubChem BioAssay (NCI)
Compounds without any hit were thinned out: in the full panel of roughly 79,000, 15% have a hit. Calls of active or inactive are those of the source. Rule as the data show it: active = growth inhibition above about 70%; inactive = the rest.

Assays:
[1] = NCI Yeast Anticancer Drug Screen. Data for the rad50 strain (AID 155);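 also: 0% = growth of vehicle-only cultures of the same strain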; conditions: S. cerevisiae rad50 strain growth inhibition, hits give high values
Procedure, shortened: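 Genetically altered yeast (DNA repair pathway); compound treatment; growth inhibition vs vehicle ctrl.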

[2] = NCI Yeast Anticancer Drug Screen. Data for the mec2-1 strain (AID 157); conditions: S. cerevisiae mec2-1 strain, hits give high values
Procedure, shortened: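 Growth inhibition is read against vehicle-treated controls after compound exposure of the mec2-1 yeast strain, which is defective in DNA damage repair or cell cycle control.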

[3] = NCI Yeast Anticancer Drug Screen. Data for the sgs1 mgt1 strain (AID 161);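 also: 0% = growth of cultures given vehicle only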; conditions: S. cerevisiae sgs1 mgt1 strain, hits give high values
Procedure, shortened: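 Percent growth inhibition was derived by comparing compound-exposed mutant yeast with vehicle-exposed cultures. The strain carries alterations in DNA damage repair.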

[4] = NCI Yeast Anticancer Drug Screen. Data for the cln2 rad14 strain (AID 165);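 also: 0% = growth equal to vehicle treated cultures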; conditions: S. cerevisiae cln2 rad14 strain, hits give high values
Procedure, shortened: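 Growth inhibition, relative to vehicle-treated controls, is the read-out. The test organism is a yeast strain with defined genetic alterations, cln2 rad14.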

[5] = NCI Yeast Anticancer Drug Screen. Data for the bub3 strain (AID 167); conditions: S. cerevisiae bub3 mutant strain, hits give high values
Procedure, shortened: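 Yeast carrying a defined mutation is treated with each compound, and growth is compared with that of vehicle-exposed cells to give inhibition.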

[6] = NCI Yeast Anticancer Drug Screen. Data for the mlh1 rad18 strain (AID 175); conditions: S. cerevisiae mlh1 rad18 strain growth inhibition, hits give high values
Procedure, shortened: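 Cells of a genetically altered yeast strain, deficient in DNA damage repair, were treated with compound. Their growth was then compared with that of vehicle-treated cultures to give inhibition.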

[7] = at 5.0 µM (retest, dose inferred, filed as 0.5)
[8] = at 50.0 µM (retest, dose inferred, filed as 5.0)

Measured: growth inhibition

CCN(CC)c1ccc(N=Nc2ccc(-c3nc4cccn(C)c-4n3)cc2)cc1
active: [1]; at 50.0 µM 80.2% | [2]; at 50.0 µM 79.2% | [3]; at 50.0 µM 76.7% | [4]; at 50.0 µM 80.2% | [5]; at 50.0 µM 84.3% | [6]; at 50.0 µM 82%
inactive: [1]; [7] 8% | [1]; [8] 8% | [2]; [7] -5% | [2]; [8] -5% | [3]; [7] -13% | [3]; [8] -13% | [4]; [7] -2% | [4]; [8] -2% | [5]; [7] 9% | [5]; [8] 9% | [6]; [7] -4% | [6]; [8] -4%

Cc1c(CCl)c(=O)oc2c(C)c3occ(CCl)c(=O)c3cc12
active: [1]; at 50.0 µM 80.1% | [2]; at 50.0 µM 82.5% | [3]; at 50.0 µM 84.5% | [4]; at 50.0 µM 85.4% | [5]; at 50.0 µM 87.5% | [6]; at 50.0 µM 77.7%
inactive: [1]; [7] 6% | [1]; [8] 12% | [2]; [7] 20% | [2]; [8] 31% | [3]; [7] 17% | [3]; [8] 42% | [4]; [7] 41% | [4]; [8] 60% | [5]; [7] 28% | [5]; [8] 57% | [6]; [7] 29% | [6]; [8] 67%

CCC[CH2][Ge]([CH2]CCC)([CH2]CCC)[O]C(C)=O
active: [4]; at 50.0 µM 70.8%
inactive: [1]; [7] 2% | [1]; [8] 9% | [1]; at 50.0 µM 54.1% | [2]; [7] 0% | [2]; [8] 19% | [2]; at 50.0 µM 27.3% | [3]; [7] 4% | [3]; [8] 21% | [3]; at 50.0 µM 61.8% | [4]; [7] 1% | [4]; [8] -1% | [5]; [7] -2% | [5]; [8] 6% | [5]; at 50.0 µM 19.2% | [6]; [7] 2% | [6]; [8] 11% | [6]; at 50.0 µM 52.8%

CCCCCCCNc1ccc2c(cc1=O)C(NC(C)=O)CCc1cc(OC)c(OC)c(OC)c1-2 (stereo not given)
active: [1]; [8] 96% | [1]; at 50.0 µM 91.5% | [2]; [8] 98% | [3]; [8] 99% | [3]; at 50.0 µM 98.8% | [4]; [8] 95% | [5]; [8] 97% | [6]; [8] 97%
inactive: [1]; [7] 17% | [2]; [7] 8% | [2]; at 50.0 µM 16.8% | [3]; [7] 9% | [4]; [7] 7% | [4]; at 50.0 µM 30.8% | [5]; [7] 4% | [5]; at 50.0 µM 16.9% | [6]; [7] 13% | [6]; at 50.0 µM 7.55%

COc1cccc(N2C(=O)C3CC(CC(C)(C)C)c4c([nH]c5ccccc45)C3C2=O)c1 (stereo not given)
inactive: [1]; [7] 10% | [1]; [8] 33% | [1]; at 50.0 µM 33.6% | [2]; [7] 10% | [2]; [8] 22% | [2]; at 50.0 µM 27.6% | [3]; [7] 13% | [3]; [8] 20% | [3]; at 50.0 µM 35.9% | [4]; [7] -4% | [4]; [8] 33% | [4]; at 50.0 µM 19.7% | [5]; [7] 13% | [5]; [8] 11% | [5]; at 50.0 µM 63.4% | [6]; [7] 8% | [6]; [8] 30% | [6]; at 50.0 µM 23.3%

CCOc1c(N=Nc2ccccc2OC)c(C)nn1C(N)=S
inactive: [1]; [7] 6% | [1]; [8] 24% | [1]; at 50.0 µM 8.85% | [2]; [7] -10% | [2]; [8] 21% | [2]; at 50.0 µM 3.9% | [3]; [7] -5% | [3]; [8] 41% | [3]; at 50.0 µM 9.1% | [4]; [7] -2% | [4]; [8] 3% | [4]; at 50.0 µM -20.6% | [5]; [7] 1% | [5]; [8] 14% | [5]; at 50.0 µM 22.9% | [6]; [7] -4% | [6]; [8] 21% | [6]; at 50.0 µM 29.9%

CC(=O)O[C@H]1CC[C@H]2[C@@H]3CCc4cc(O)c(I)cc4[C@H]3CC[C@]12C
inactive: [1]; [7] 12% | [1]; at 50.0 µM 51.3% | [2]; [7] 0% | [2]; [8] 58% | [2]; at 50.0 µM 43.8% | [3]; [7] 23% | [4]; [7] 21% | [4]; at 50.0 µM 45% | [5]; [7] 20% | [5]; at 50.0 µM 47.5% | [6]; [7] 6% | [6]; at 50.0 µM 63.4%
active: [1]; [8] 84% | [3]; [8] 93% | [3]; at 50.0 µM 72.4% | [4]; [8] 75% | [5]; [8] 82% | [6]; [8] 80%

[Cl][Pt+2]([Cl])([Cl])[Cl].[NH-]CC1(C[NH-])CCCC1
active: [1]; [7] 86% | [1]; [8] 99% | [1]; at 50.0 µM 90.2% | [2]; [8] 99% | [2]; at 50.0 µM 90.8% | [3]; [8] 86% | [3]; at 50.0 µM 90.3% | [4]; [8] 81% | [4]; at 50.0 µM 86% | [5]; [8] 88% | [5]; at 50.0 µM 93% | [6]; [8] 98% | [6]; at 50.0 µM 83.5%
inactive: [2]; [7] 68% | [3]; [7] 62% | [4]; [7] 57% | [5]; [7] 61% | [6]; [7] 56%

Cc1ccc(C)c(NC(=O)CCC(=O)C(C#N)c2cccc3ccccc23)c1 (stereo not given)
inactive: [1]; [7] -22% | [1]; [8] 10% | [1]; at 50.0 µM -25.4% | [2]; [7] 3% | [2]; [8] 11% | [2]; at 50.0 µM 14.4% | [3]; [7] -12% | [3]; [8] -4% | [3]; at 50.0 µM 15.9% | [4]; [7] -6% | [4]; [8] 8% | [4]; at 50.0 µM -23.5% | [5]; [7] -5% | [5]; [8] 5% | [5]; at 50.0 µM 10.3% | [6]; [7] 1% | [6]; [8] 3% | [6]; at 50.0 µM 20.6%

ClC1=C(Cl)C2c3ccccc3C1c1ccccc12
inactive: [1]; [7] -4% | [2]; [7] 6% | [3]; [7] 0% | [4]; [7] -4% | [4]; at 50.0 µM 65.2% | [5]; [7] -9% | [5]; at 50.0 µM 47.9% | [6]; [7] -5%
active: [1]; [8] 97% | [1]; at 50.0 µM 93.6% | [2]; [8] 97% | [2]; at 50.0 µM 76.2% | [3]; [8] 97% | [3]; at 50.0 µM 95.7% | [4]; [8] 97% | [5]; [8] 98% | [6]; [8] 97% | [6]; at 50.0 µM 95.7%
